Measurements from the supplement of paper PMC6555819.

Legend:
Test in all cases: PBM binding z-score (relative to random genomic background probes); higher = stronger binding; sequences stand for … in GC…GCGATTGACAGCGTAGAATGAAGG
[1] = tested on: LXRa:RXRa (NR concentration 270 nM, RXRa partner concentration 90 nM)
Outline: (§1)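 Binding z-scores were set against random background probes. The data came from custom Agilent 4×180K protein-binding microarrays carrying double-stranded probes with 34-nt variable regions, incubated 1 h with ligand-free nuclear receptor dimers. Partner-specific antibodies detected binding, and scanned fluorescence was regression-normalized.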

[2] = tested on: LXRa homodimer (NR concentration 270 nM)
Outline: as §1

[3] = tested on: LXRb homodimer (NR concentration 270 nM)
Outline: as §1

[4] = tested on: PPARg:RXRa (NR concentration 180 nM, RXRa partner concentration 90 nM)
Outline: as §1

[5] = tested on: PPARg:RXRa 270nM:90nM, anti-RXR (NR concentration 270 nM, RXRa partner concentration 90 nM)
Outline: as §1

[6] = tested on: PPARg:RXRa 30nM:10nM, anti-RXR (NR concentration 30 nM, RXRa partner concentration 10 nM)
Outline: as §1

[7] = tested on: PPARg:RXRa 90nM:30nM, anti-RXR (NR concentration 90 nM, RXRa partner concentration 30 nM)
Outline: as §1

[8] = tested on: PPARg:RXRa DBDmut IVT, anti-RXR (DBD mutation: RXRa K156A/R161A, NR concentration 270 nM, RXRa partner concentration 90 nM)
Outline: as §1

[9] = tested on: PPARg:RXRa IVT, anti-PPARg (NR concentration 270 nM, RXRa partner concentration 90 nM)
Outline: as §1

[10] = tested on: PPARg DBDmut:RXRa IVT, anti-PPARg (DBD mutation: PPARg1 K132A/R137A, NR concentration 270 nM, RXRa partner concentration 90 nM)
Outline: as §1

[11] = tested on: PPARg DBDmut IVT, anti-PPARg (DBD mutation: PPARg1 K132A/R137A, NR concentration 270 nM)
Outline: as §1

[12] = tested on: PPARg homodimer (NR concentration 180 nM)
Outline: as §1

[13] = tested on: PXR:RXRa (NR concentration 270 nM, RXRa partner concentration 90 nM)
Outline: as §1

[14] = tested on: PXR homodimer (NR concentration 270 nM)
Outline: as §1

[15] = tested on: RARa:RXR (NR concentration 270 nM, RXRa partner concentration 90 nM)
Outline: as §1

[16] = tested on: RARa homodimer (NR concentration 270 nM)
Outline: as §1

[17] = tested on: RARb homodimer (NR concentration 270 nM)
Outline: as §1

[18] = tested on: PPARa:RXRa (NR concentration 270 nM, RXRa partner concentration 90 nM)
Outline: as §1

[19] = tested on: RARb:RXRa (NR concentration 270 nM, RXRa partner concentration 90 nM)
Outline: as §1

Row | Sequence | PBM binding z-score [1] | PBM binding z-score [2] | PBM binding z-score [3] | PBM binding z-score [4] | PBM binding z-score [5] | PBM binding z-score [6] | PBM binding z-score [7] | PBM binding z-score [8] | PBM binding z-score [9] | PBM binding z-score [10] | PBM binding z-score [11] | PBM binding z-score [12] | PBM binding z-score [13] | PBM binding z-score [14] | PBM binding z-score [15] | PBM binding z-score [16] | PBM binding z-score [17] | PBM binding z-score [18] | PBM binding z-score [19]
1 | TTACCAAGGTCAAGGTCGTTGATCCCTCTGTAGA | 5.51 | 3.05 | 1.11 | 6.32 | 6.38 | 3.44 | 5.46 | 3.67 | 5.09 | 1.64 | 0.631 | 4.12 | 5.31 | 2.27 | 5.57 | 1.71 | 4.86 |  | 
2 | CAAACGAGGTCAAAGGTCAAAGTCGAGCCAACCA |  | 7.06 | 4.76 | 13.9 | 11.2 | 13.8 | 13.8 | 7.13 | 8.38 | 5.96 | 5.7 | 7.87 |  | 5.27 |  | 6.67 | 5.59 | 7.69 | 
3 | CGTCCAAGGTCAAAGGTCATTGAAGAGATGACGG |  | 6.32 | 3.11 |  | 10 | 9.22 | 11.6 | 4.6 | 6.27 | 2.57 | 0.832 | 5.55 |  | 4.59 |  | 5.35 | 5.63 | 7.33 | 6.2
4 | CAAACTAGGTCAAGAGGTCAAAGTTCGCTTCCCG | 6.59 | 6.51 | 2.33 |  | 9.13 | 7.44 | 10.1 | 8.34 | 8.83 | 3.82 | 5.91 | 10.9 |  | 5.01 |  | 4.53 | 5.71 |  | 5.51
5 | CGAACGAGGTCACCAGGACAGTGAAGAGGTTGGA | 5.61 | 0.912 | 0.295 | 8.9 | 7.66 | 5.23 | 6.73 | 5.64 | 6.99 |  | -0.0539 | 3.06 | 5.37 | 0.985 | 5.85 | 1.08 | 4.89 |  | 
6 | CGTCCAAGGTCACGGTCAGTGAAAGAGACTCGAA | 6.12 | 0.892 | 0.155 | 7.75 | 7.26 | 4.16 | 6.37 | 4.83 | 5.66 | 1.95 | 0.958 | 4.68 | 4.93 | 0.843 | 6.25 | 2.14 | 4.71 |  | 
7 | GCTTACAGGTCAAAGGTTATAGCATGAATAGAAT |  | 2.63 | 1.4 | 11.5 | 9.51 | 8.9 | 10.5 | 5.27 | 6.3 | 2.55 | 3.43 | 3.21 | 6.17 | 0.923 | 7.96 | 0.992 | 3.69 |  | 4.93
8 | CGCACTAGGTCATCCAGGACAGTGAATACATTGA | 2.83 | 0.736 | 0.107 | 7.36 | 6.27 | 3.65 | 5.62 | 7.71 | 8.07 | 2.66 | 1.65 | 1.92 | 1.97 | 0.888 | 2.65 | 0.479 | 3.11 |  | 3.88
9 | CAAACCAGGTCAAAGGTCAAAGTCGAGCCAACCA |  | 5.78 | 3.31 | 13.2 | 10.7 | 11.3 | 12 | 6.71 | 7.43 | 2.48 | 1.06 | 4.04 |  | 2.11 | 9.04 | 3.33 | 5.45 | 7.46 | 5.8
10 | GGAACGAGGTCAAAGTTGATAGCATCTGTCGACG | 5.98 | 1.61 | 2.26 |  | 8.63 | 8.72 | 9.4 | 6.14 | 6.45 | 0.31 | 1.24 | 2.56 | 5.91 | 2.54 | 6.93 | 0.429 | 4.02 |  | 5.18
11 | CGAACTAGGTCATCCAGGACCGTGAATACATTGA | 2.19 | 0.428 | -0.349 | 7.13 | 6.1 | 3.53 | 5.78 | 8.24 | 8.09 | 1.32 | 0.732 | 1.83 | 1.34 | -0.0905 | 1.84 | 0.294 | 2.57 |  | 3.6
12 | CGTACAAGGTCAAAGGTCAGTGAAGAGATGACGG |  | 3.43 | 2.4 |  | 10.1 | 11.2 | 11.9 | 5.32 | 7.09 | 2.61 | 3.6 | 5.49 | 7.22 | 2.17 | 9.15 | 4.68 | 5.35 | 7.11 | 5.95
13 | CAAACAAGGTCACCGGAAGGTCAAAGTCCGCATG |  | 6.36 | 2.43 | 8.84 | 7.81 | 4.78 | 7.17 | 5.54 | 6.66 | 3.88 | 3.51 | 10.2 |  | 4.84 |  | 5.98 | 5.88 | 6.58 | 
14 | TATACAGGGTCAAAGGCCAAAGTACGAATGTCGA | 6.59 | 3.06 | 2.44 | 9.55 | 7.98 | 7.57 | 8.54 | 2.77 | 5.37 | 2.17 | 1.63 | 4.71 | 5.05 | 0.969 |  | 1.74 | 3.7 |  | 4.76
15 | CCTGCTAGGTCATGGTCAGCGAATCTACAGTATG | 2.19 | -0.0156 | -0.255 | 2.7 | 2.69 | 0.687 | 1.77 | 4.64 | 3.76 | -0.0271 | -0.639 | 2 | 1.18 | -0.875 | 2.26 | -0.334 | 3.29 |  | 4.09
16 | CGTCAAAGGTCAGCAGGTCAGTGAAAGCGACGTG | 6.48 | 2.22 | 1.28 | 8.46 | 7.84 | 4.46 | 7.02 | 4.94 | 5.73 | 1.7 | 1.47 | 7.06 | 5.39 | 0.608 |  | 4.86 | 5.42 |  | 
17 | CTATGTAGGTTAAGGGAGTCATTCAGTTTGAAAG | 0.682 | -0.134 |  | 4.76 | 4.4 | 1.9 | 3.53 | 6.9 | 6.74 |  |  | 0.863 |  | 0.389 | 0.462 | 0.236 | 0.609 |  | 0.814
